RE007 growth inh = less growth of the S. pombe RE007 Vpr strain; S. pombe RE007 Vpr strain, BacTiter-Glo ATP luminescence, 24 h; Potency, µM (series often up to 92.2 µM), inactives show top-dose activity change, negative = less growth, usual class: inhibitors; hit rate 0.21% among 360,000; active means well fitted falling curve with a large enough effect; inconclusive means small, poorly fitted or top-dose-only effect; inactive means no such curve, though single readings can be large or run the other way; further: potency means the concentration at half of the fitted maximal effect; on the % scale 0 is the no-effect control and ±100 the full control effect; nearly all actives have a fitted effect of over 50% in size
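Fission yeast strain RE007, carrying one chromosomally integrated HIV-1 vpr copy, was seeded at OD 0.01 in PMG+AL medium with 23 nL pinned compound. After 24 h at 30 °C and 99% humidity, viability was read by BacTiter-Glo luminescence.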
LmPK inh = LmPK (Leishmania mexicana) enzyme inhibition; Q27686; purified LmPK, Kinase-Glo ATP luminescence, 1 h; Potency, µM (top dose mostly 57.5 µM), inactives show at the highest dose activity change, negative = inhibition, hits mostly inhibitors; hit rate 0.37% among 290,000; AID 1721; further: potency means the concentration at half of the fitted maximal effect; on the % scale 0 is the no-effect control and ±100 the full control effect
Target sequence (Q27686 whole entry, looked up): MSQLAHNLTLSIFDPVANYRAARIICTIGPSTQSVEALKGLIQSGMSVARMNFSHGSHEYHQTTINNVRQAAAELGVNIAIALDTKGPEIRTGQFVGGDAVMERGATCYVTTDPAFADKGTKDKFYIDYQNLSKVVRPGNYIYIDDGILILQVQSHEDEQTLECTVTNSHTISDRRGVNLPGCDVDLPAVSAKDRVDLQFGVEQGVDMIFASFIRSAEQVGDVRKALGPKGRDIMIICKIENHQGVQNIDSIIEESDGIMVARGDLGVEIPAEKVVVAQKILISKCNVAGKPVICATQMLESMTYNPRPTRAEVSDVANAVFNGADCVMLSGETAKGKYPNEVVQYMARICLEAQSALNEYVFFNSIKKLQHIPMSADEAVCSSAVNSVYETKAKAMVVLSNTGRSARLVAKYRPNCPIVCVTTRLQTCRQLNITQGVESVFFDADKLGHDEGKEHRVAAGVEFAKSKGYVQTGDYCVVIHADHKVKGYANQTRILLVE
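Purified LmPK (0.1 nM) with 0.5 mM PEP and 0.1 mM ADP in imidazole buffer pH 7.2 with MgCl2/KCl, 1 h at room temperature. ATP formed was read by luciferase luminescence and normalized to no-enzyme and uninhibited controls.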
TbPYK inhibitor = T. brucei pyruvate kinase inhibition. Q57TT1. TbPYK enzyme, Kinase-Glo Plus ATP luminescence, 45 min. Potency, µM (titrated, usually from 76.8 µM), without a hit: at the top dose activity, negative = inhibition, most hits filed as inhibitors. hit rate 0.12% among 410,000. AID 624173; further: potency means the concentration at half of the fitted maximal effect; on the % scale 0 is the no-effect control and ±100 the full control effect; nearly all actives have a fitted effect of over 50% in size
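Readout: single end-point luminescence (Kinase-Glo Plus, 10 min). Reaction conditions were TbPYK/substrate plus 130 uM ADP, 45 min at RT, pH 7.2 TEA buffer. No-enzyme wells served as controls, and data were normalized before concentration-response fitting.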
Shiga toxin inh = inhibitors of Shiga toxin in Vero cells | Vero cells, Shiga toxin protein synthesis inhibition reporter | inhibition, % at 38.7 µM | hit rate 9.2% among 290,000 | AID 2315; in the data active means inhibition mostly above about 28%, no sharp cut-off; inactive means mostly below about 43%; further: 0% is about no effect
Giardia FBPA inh = inhibitors of Giardia lamblia fructose-1,6-bisphosphate aldolase; purified Giardia FBPA; Potency, µM (titrated, usually from 59.6 µM), for the others: at the top dose activity, negative = inhibition, most hits filed as inhibitors; hit rate 0.71% among 290,000; further: potency means the concentration at half of the fitted maximal effect; on the % scale 0 is the no-effect control and ±100 the full control effect; nearly all actives have a fitted effect of over 55% in size
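Giardia FBPA (40 nM reagent) was preincubated 10 min at RT with compound (up to 57.5 uM final), then substrate plus GAPDH/TPI/NAD/arsenate coupling system with diaphorase/resazurin was added; resorufin fluorescence (525/598 nm) was read after 20 min.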
Cycloheximide cs = counter-screen for Shiga toxin inhibitors: cycloheximide protein synthesis inhibition | cell reporter, cycloheximide protein synthesis inhibition counterscreen | max response, % | hit rate 12% among 300,000 | AID 2314; in the data active means max response mostly above about 13%, no sharp cut-off; inactive means mostly below about 14%; further: read at 38.3 µM for the half of the compounds with a filed dose; 0% is about no effect
* = called active by the depositor; ? = inconclusive; · = no result shown. The sample as a whole holds a higher share of hits than the screen did. Unless noted, the call rests on the fitted dose curve; in most records, active means well fitted curve in the direction sought with a large enough effect; inconclusive means small, poorly fitted or top-dose-only effect, or another doubt; inactive means no such curve, though single readings can be large; an effect the other way counts as inactive or inconclusive.

SMILES	RE007 growth inh	LmPK inh	TbPYK inhibitor	Shiga toxin inh	Giardia FBPA inh	Cycloheximide cs
O=C(Nc1ccc(F)cc1F)c1ccco1	0.7%	-12.1%	-7.9%	38.0	4.0%	16.6
Cc1cc(C)cc(NS(=O)(=O)c2c(C(=O)N3CCOCC3)c(C)n(C)c2C)c1	5.7%	-0.8%	2.5%	7.3	-1.0%	12.9
COC(=O)c1ccc(C(NC(=O)c2cccnc2)NC(=O)c2cccnc2)cc1	14.2%	-4.1%	-6.1%	65.6*	-1.8%	30.4*
C/C(=N\NC(=O)Cc1ccccc1)c1cccs1	-6.7%	1.3%	-2.8%	-1.2	4.4%	9.2
Cc1ccc(Nc2c(-c3ccc(C)o3)nc3ncccn23)cc1	5.9%	0.6%	-14.9%	54.2*	2.4%	21.3*
Cc1cc(C)c(NC(=O)/C=C\C(=O)O)c([N+](=O)[O-])c1	31.6µM*	1.6%	-13.1%	-2.1	13.8%	1.2
CC(=O)c1ccc(NC(=O)CNCC(c2ccccc2)N(C)C)cc1 (centres undefined)	6.3%	-8.9%	24.5%	-9.6	-19.6%	2.0
Cc1cc(C)cc(NC(=O)Nc2ccc3ccccc3n2)c1	0.7%	-3.1%	0.7%	10.5	5.6%	-1.7
COCc1cccc(-c2csc(C(C)(O)c3cccc(F)c3)n2)c1 (centres undefined)	19.4%	·	-2.0%	·	·	·
CC(C1CC2CCC1C2)n1c(-c2ccco2)n[nH]c1=S (centres undefined)	12.3%	12.6µM*	?	-2.9	-14.9%	-1.2
Cc1ccc(-c2csc(NC(=O)CSc3nc(C)cc(=O)[nH]3)n2)cc1	-11.4%	14.1%	-7.1%	28.1	-7.1%	30.7*
O=C(CCCl)Nc1cccc2cccnc12	·	·	·	36.3	·	48.4*
CCCNC(=O)c1ccc2nc(CCc3ccccc3)oc2c1	·	·	3.0%	·	·	·
O=c1[nH]cnc2scc(-c3ccccc3)c12	13.0%	-2.7%	-12.3%	-5.6	-5.5%	-2.1
COc1ccc(OC)c(CNC(=O)c2ccc(Sc3ccc(C)cc3)c(N)c2)c1	·	·	2.0%	·	·	·
O=C(O)/C=C\C(=O)Nc1ccccc1C#Cc1ccc(Br)cc1	44.7µM*	1.3%	8.3%	89.3*	-9.5%	55.9*
Cc1ccc(S(=O)(=O)c2cn(Cc3ccccc3)c3cc(N4CCCC4)c(F)cc3c2=O)cc1C	·	·	-2.6%	·	·	·
CCCOc1ccc2cc(-c3ccccn3)c(=O)oc2c1	?	10µM*	?	-10.9	-7.8%	38.8*
O=c1cc(Nc2ccc3c(c2)OCCO3)[nH]c(=O)n1C1CCCCC1	5.6%	4.1%	-26.9%	23.2*	-7.5%	3.0
COc1ccc(OCC(=O)Nc2cc(OC)cc(OC)c2)cc1	-2.9%	4.1%	0.7%	-11.1	-0.3%	-2.3
Cn1c2ccsc2c2ncn(Cc3ccccc3F)c(=O)c21	·	·	2.3%	·	·	·
C=CCNC(=O)c1nn2cccnc2c1Cl	3.3%	-15.6%	2.5%	-7.7	5.3%	-1.9
CCOC(=O)C1CCN(C(=O)c2ccc(NC(=O)c3nsc4ccccc34)cc2)CC1	·	·	-4.7%	·	·	·
CN1CC(C(=O)c2ccccc2)C(c2ccccc2)C1 (centres undefined)	-0.1%	2.2%	-3.5%	26.0	3.2%	-0.9
COc1ccc(N2C(=O)CC(N(C)CCc3ccc(OC)c(OC)c3)C2=O)cc1 (centres undefined)	22.4µM*	4.4%	3.6%	-3.5	1.4%	-0.8
SMILES	RE007 growth inh	LmPK inh	TbPYK inhibitor	Shiga toxin inh	Giardia FBPA inh	Cycloheximide cs
COC(=O)c1ccc2c(=O)n(CCCCCC(=O)NCCc3ccc(Cl)cc3)c(=O)[nH]c2c1	·	·	1.8%	·	·	·
CCOc1ccc(-c2cc(NC(=O)Nc3ccccc3Cl)c(C(=O)OC)s2)cc1	·	·	-6.8%	·	·	·
Cc1csc(SCC(=O)Nc2ccccc2C)n1	12.1%	·	2.0%	·	·	·
Cc1cccc(NC(=S)N2N=CCC2c2ccccc2)c1 (centres undefined)	4.9%	-2.9%	2.1%	118.7*	2.6%	41.8*
Nc1nccc(-c2cc(-c3ccc(Cl)cc3Cl)no2)n1	?	-21.3%	-5.6%	54.3*	6.0%	41.9*
C/C(=N\NC(=O)c1cccc(S(=O)(=O)N2CCCC2)c1)c1cccs1	-8.2%	-0.1%	3.5%	50.0*	1.2%	19.0*

Compound activity from PubChem BioAssay.
